Experimental data taken from PubChem BioAssay AID624263 (National Center for Advancing Translational Sciences (NCATS), 2012).
Hit rate of the full screen: of about 410,000 compounds, about 820 (0.2%) were called active. Not shown: some 2% with an inconclusive outcome. The sample as a whole holds a higher share of actives than the screen did. Values without a mark were called inactive. The call rests on the fitted dose curve; in most records, active means well fitted activation curve with a large enough effect; inconclusive means small, poorly fitted or top-dose-only effect; inactive means flat fitted curve, though single readings scatter; cell line not stated here.

Assay: A Quantitative High throughput Screen to Identify Chemical Modulators of PINK1 Expression; further: nearly all actives have a fitted effect of over 65% in size; on activation (PINK1 increase): % of control where 0% means no effect
Conditions: PINK1 immunofluorescence, high-content cytometry, 24 h; series mostly up to 76.6 µM; activation (PINK1 increase): at the top concentration
How it was run: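 Stable cell line treated 24 h with compounds at 5 concentrations (CCCP controls), then fixed and immunostained for PINK1 plus nuclear and cell stains; PINK1 immunofluorescence quantified by laser-scanning microplate cytometry.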
Potency means the concentration at half of the fitted maximal effect.

Q: For `Cc1cc(C2=NNC(=Nc3ccc(S(=O)(=O)N4CCOCC4)cc3)SC2)c(C)n1CC1CCCO1` (stereo not given), which Potency is on record?
A: 35.5 µM (active)

Q: Which Potency does the source give for `N#C/C(=C/c1ccc(N2CCCCC2)o1)C(=O)NCCc1c[nH]c2ccccc12` here?
A: 11.2 µM (active)

Q: With `CN(Cc1cccc2ncccc12)C(=O)c1cnn(-c2nccc(-c3ccccc3F)n2)c1C1CC1` as the molecule, how does the “activation (PINK1 increase)” value read?
A: -0.707%

Q: For `COc1cccc(C(=O)Nc2ccc3oc(-c4ccc5ccccc5c4)nc3c2)c1`, which “activation (PINK1 increase)” value is on record?
A: -0.987%

Q: Which “activation (PINK1 increase)” value does the source give for `CCOC(=O)c1c(NC(=O)/C=C/c2ccc(OC)cc2)sc2c1CCC(C)C2` (stereo not given) here?
A: 0.453%

Q: With `N#Cc1cccc(-c2ccc3ncnc(NCc4cccs4)c3c2)c1` as the molecule, how does the “activation (PINK1 increase)” value read?
A: -0.262%

Q: With `COc1cc2nc(Cl)nc(NC3CC3)c2cc1OC` as the molecule, how does the “activation (PINK1 increase)” value read?
A: 1.67%

Q: With `COc1ccccc1-c1ccc(C(=O)N(C)C(C)c2ccon2)c(N2CCN(c3ccccc3F)CC2)n1` (stereo not given) as the molecule, how does the “activation (PINK1 increase)” value read?
A: 1.15%

Q: For `O=C(NCCN1CCOCC1)c1cnn(-c2nccc(-c3cccs3)n2)c1C1CC1`, which “activation (PINK1 increase)” value is on record?
A: 1.85%

Q: With `O=C(Nc1ccc(N2CCN(C(=O)c3ccccc3)CC2)c(Cl)c1)c1cccnc1` as the molecule, how does the “activation (PINK1 increase)” value read?
A: -3.19%

Q: Which Potency does the source give for `CCN1CC=C2C(C#N)=C(N)C(C#N)(C#N)[C@H](c3ccoc3)[C@H]2C1` here?
A: 39.8 µM (active)

Q: For `O=C(CCN1Cc2ccccc2OC(c2ccccc2)C1)N[C@@H]1CS(=O)(=O)C[C@H]1O` (stereo not given in full), which “activation (PINK1 increase)” value is on record?
A: -0.62%

Q: Which “activation (PINK1 increase)” value does the source give for `COCC1CCCN(Cc2ccc3c(c2)CN(C(=O)c2ccnn2C)CCO3)C1` (stereo not given) here?
A: 0.143%

Q: With `COc1ccc(-n2c(CNC(=O)c3cc(C(F)(F)F)ccc3Cl)nnc2SC)cc1` as the molecule, how does the “activation (PINK1 increase)” value read?
A: -0.22%

Q: Which “activation (PINK1 increase)” value does the source give for `CN1CCN(c2ncc3nc(-c4ccc(Cl)cc4)c(=O)n(-c4ccccc4)c3n2)CC1` here?
A: 3.94%

Q: With `COc1cc2nc(N3CCCN(C)CC3)nc(NC(C)C)c2cc1OC` as the molecule, how does the “activation (PINK1 increase)” value read?
A: 2.45%

Q: Which “activation (PINK1 increase)” value does the source give for `COc1cc2nc(N3CCCN(C)CC3)nc(NC3CC3)c2cc1OC` here?
A: 1.39%

Q: For `Cc1[nH]c2c(C(=O)NCC3Cc4cccc(-c5cccnc5)c4O3)cccc2c1C` (stereo not given), which “activation (PINK1 increase)” value is on record?
A: 1.19%

Q: Which Potency does the source give for `CCCc1cc(=S)n2c([nH]c3ccccc32)c1C#N` here?
A: 28.2 µM (active)

Q: Which “activation (PINK1 increase)” value does the source give for `COc1cc(=O)n2c(c1C(=O)NCc1ccco1)CCN(Cc1ccccc1)CC2` here?
A: -0.574%

Q: Which “activation (PINK1 increase)” value does the source give for `COc1ccccc1CNc1ncncc1-c1cccnc1` here?
A: -0.566%

Q: With `Cc1cc(C)c(S(=O)(=O)NCCCN2CCOCC2)cc1Br` as the molecule, how does the “activation (PINK1 increase)” value read?
A: -1.42% [at 38.3 µM]

Q: With `COC(=O)c1c(OCc2ccc(F)cc2)cc(=O)n2c1CCN(Cc1ccc3cccnc3c1)CC2` as the molecule, how does the “activation (PINK1 increase)” value read?
A: 0.408%

Q: With `C=CCn1c(C)cc(C2=NNC(=NCC)SC2)c1C` as the molecule, how does the “activation (PINK1 increase)” value read?
A: 0.36%

Q: Which “activation (PINK1 increase)” value does the source give for `COc1ccccc1C1CN(CCNC(=O)C2=CCCC2)Cc2ccccc2O1` (stereo not given) here?
A: 2.63%

Q: Which Potency does the source give for `C=CCSc1nsc(NC(=O)Nc2cccc(C(C)=O)c2)n1` here?
A: 15.8 µM (active)

Q: For `CN(C(=O)CSc1nnc(NC(=O)Nc2ccccc2)s1)c1ccccc1`, which “activation (PINK1 increase)” value is on record?
A: 1.45%

Q: With `CCN(CC)/[N+]([O-])=N/OCOC(=O)Cc1c(C)n(C(=O)c2ccc(Cl)cc2)c2ccc(OC)cc12` as the molecule, how does the “activation (PINK1 increase)” value read?
A: -1.4%

Q: For `CN1CCCCCC1C(=O)NCCN1Cc2ccccc2OC(c2ccsc2)C1` (stereo not given), which “activation (PINK1 increase)” value is on record?
A: -0.383%

Q: With `COc1ccc(CCNC(=O)CCCCn2c(=O)c3ccccc3n(Cc3ccccc3)c2=O)cc1OC` as the molecule, how does the “activation (PINK1 increase)” value read?
A: 1.18%

Q: With `Cc1ccc(C(=O)Nc2cccc(-c3nc(CNC(=O)c4ccccc4-n4cccn4)c(C)o3)c2)s1` as the molecule, how does the “activation (PINK1 increase)” value read?
A: 1.36%

Q: With `OCC(O)C(O)C(O)C(O)C=Nc1ccc(/C=C/c2ccnc3ccccc23)cc1` (stereo not given) as the molecule, how does the “activation (PINK1 increase)” value read?
A: 0.535%

Q: Which “activation (PINK1 increase)” value does the source give for `COC(=O)c1ccccc1C(=O)NCc1nc(N2CCCC2)c2cccc(C)c2n1` here?
A: -0.339%

Q: For `Cc1ccc(NC(=O)Nc2nnc(-c3ccncc3)s2)cc1`, which Potency is on record?
A: 15.8 µM (active)

Q: With `O=c1c(-c2ccc(F)cc2)nc2cnc(N3CCOCC3)nc2n1-c1ccccc1` as the molecule, how does the “activation (PINK1 increase)” value read?
A: 0.858%

Q: For `CCCCn1c(SCC(=O)NCCc2ccc(OC)c(OC)c2)nc2c1c(=O)n(C)c(=O)n2C`, which Potency is on record?
A: 3.98 µM (active)

Q: Which “activation (PINK1 increase)” value does the source give for `COC(=O)C1CCCCN1Cc1ccc2c(c1)CN(Cc1cc(OC)c3c(c1)OCO3)CCO2` (stereo not given) here?
A: 0.531%

Q: With `COc1cc(OC)c(/C=C/c2ccnc3ccccc23)c(OC)c1` as the molecule, how does the “activation (PINK1 increase)” value read?
A: 8.99%

Q: For `COc1ccc(C(F)(F)F)cc1NC(=O)c1sc2nc(-c3cccs3)ccc2c1N`, which “activation (PINK1 increase)” value is on record?
A: 16.7%

Q: Which “activation (PINK1 increase)” value does the source give for `COc1ccccc1C(=O)N[C@@H]1c2ccccc2C2(CCN(C(=O)c3csnn3)CC2)[C@H]1OC` here?
A: -0.317%

Q: For `O=C(CCc1ccccc1)Nc1ccc(NC(=O)C2CC2)nc1`, which “activation (PINK1 increase)” value is on record?
A: -1.31%

Q: For `COC(=O)c1ccccc1-c1cc(C)cc2c1OC(CNC(=O)C1CCOC1)C2` (stereo not given), which “activation (PINK1 increase)” value is on record?
A: -0.262%

Q: Which “activation (PINK1 increase)” value does the source give for `Cc1ccc(-c2ccnc(-n3ncc(C(=O)N(C)Cc4cccc5ncccc45)c3C3CC3)n2)o1` here?
A: 0.511%

Q: For `Cc1cc(-c2ccnc(-n3ncc(C(=O)NCCc4ccncc4)c3C)n2)c(C)s1`, which “activation (PINK1 increase)” value is on record?
A: 0.637%

Q: Which “activation (PINK1 increase)” value does the source give for `CCS(=O)(=O)Nc1cc(C(=O)N2C[C@@H](C)O[C@@H](C)C2)c2c(c1)nc(-c1ccccc1)n2C` here?
A: 0.73%
